Source: PubChem BioAssay AID2112 (National Center for Advancing Translational Sciences (NCATS), 2009)
Screen size: about 240,000 compounds; about 15 (0.006%) were called active. Calls come from the whole dose curve; as a rule, active = well fitted inhibition curve with a large enough effect; inconclusive = small, poorly fitted or top-dose-only effect, or effect the other way, or another doubt; inactive = no such curve, though single readings can be large or run the other way. Not all results are given here. Where a SMILES comes first, the peptide text is derived from it.

Molecular target: Lysosomal alpha-glucosidase (Homo sapiens) (UniProt P10253)
Assay: qHTS Assay for Inhibitors and Activators of Human alpha-Glucosidase From Spleen Homogenate;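 note: 0% = enzyme with vehicle and -100% = no enzyme basal signal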
Conditions: 4-MU-alpha-glucoside fluorescence; series mostly up to 79.9 µM; activity change, negative = inhibition: at the top concentration
Excerpt: NIH Chemical Genomics Center [NCGC] NIH Molecular Libraries Probe Production Centers Network [MLPCN] MLPCN Grant: R03 MH084841-01 Assay Submitter (PI): Wei Zheng NCGC Assay Overview: Alpha-glucosidase is responsible for the hydrolysis of terminal, non-reducing 1,4-linked alpha-D-glucose residues, which releases alpha-D-glucose. It is a lysosomal hydrolase that is required for the degradation of a small percentage (1-3%) of cellular glycogen in humans. Deficiency of this enzyme results in glycogen-storage disease type II (GSDII), also referred to as Pompe disease, an autosomal recessive disorder. Structurally normal glycogen is accumulated in the lysosomes and cytoplasm in affected patients, primarily in muscle tissues. Excessive glycogen storage within lysosomes may interrupt normal functioning of other organelles and leads to cellular injury. In turn, this leads to enlargement and dysfunction of the entire organ involved (eg: cardiomyopathy and muscle weakness). It has been reported that the improper folding and trafficking of alpha-glucosidase resulting from genetic mutations may account for a significant number of Pompe patients. […] We optimized this alpha-glucosidase assay in 1536-well plate format for identification of novel small molecule inhibitors or activators with structures other than the sugar analogs in order to develop new pharmacological chaperones. In particular, this assay is directed towards discovering compounds active in a more natural setting, tissue homogenate, that may have been missed by screens of the purified enzyme under more stringent conditions.
NCGC Assay Protocol Summary: This is a fluorogenic enzyme assay with 4-methylumbelliferyl-alpha-D-glucopyranoside as the substrate and human spleen homogenate containing alpha-glucosidase as the enzyme preparation. Upon hydrolysis of this fluorogenic substrate, the resulting product, 4-methylumbelliferone (which excites at 365 nm and emits at 440 nm) can be detected by a fluorescence plate reader. Data were normalized to the controls for basal activity (without enzyme) and 100% activity (with enzyme). The AC50 values were determined from concentration-response data modeled with the standard Hill equation. Assay buffer: 50 mM citric acid (titrated with potassium phosphate to pH 5.0), 0.01% Tween-20 (pH 5.0 is an optimal condition for this enzyme assay) 1536-well assay protocol for the alpha-glucosidase from human spleen homogenate: (1) Add 2 ul/well spleen homogenate (1 ug) (2) Add 23 nL compounds in DMSO solution. The final titration was 0.5 nM to 58 uM. (3) Add 2 ul of substrate (1 mM final) (4) Incubate at 37 C for 40 min (5) Add 2 ul stop solution (1M NaOH and 1M Glycine mixture, pH 10) (6) Detect the assay plate in a ViewLux plate reader (PerkinElmer) with Ex=365 nm and Em=440nm. Keywords: Alpha-glucosidase, Pompe Disease, pharmacological chaperone, chaperone therapy, high throughput screening, alpha-glucosidase inhibitor, MLSMR, MLSCN, NIH Roadmap, qHTS and NCGC

Activity change, negative = inhibition, inactive:
Cc1nc(-c2ccccc2)sc1-c1nc(-c2ccccc2)ncc1S(=O)(=O)c1ccccc1 -0.37%
CO[C@@]12[C@@H](COC(N)=O)C3=C(C(=O)C(C)=C(N)C3=O)N1C[C@@H]1N[C@@H]12 -0.0282%
Cc1ccc2nc(/C(C#N)=C\c3ccc(OC(=O)c4cccs4)cc3)[nH]c2c1 -2.6%
COc1c(O)c2c(=O)cc(OC)c3c4c(OC)cc(=O)c5c(O)c(OC)c6c(c(c1C[C@@](C)(O)[C@H]6C(C)=O)c23)c54 -8.94%
Clc1ccc(C[n+]2cc(-c3ccc(Cl)cc3)n3c2CCC3)cc1 -3.89%
COc1ccc(NC2=CC(=S)NC(C)(C)C2)cc1 0.55%
O=C(NCC1CC1)C1(C(F)(F)F)C/C(=C\CCO)CCCO1 (stereo not given) 3.72%
COc1cc2[nH]c(=O)n(Cc3ccc(C(=O)NC4CCN(Cc5ccccc5)CC4)cc3)c(=O)c2cc1OC -0.526%
COC(=O)C(CC(C)C)NS(=O)(=O)c1cc(Br)ccc1Br (stereo not given) 3.71%
C=C1CCN(Cc2ccc(OC)cc2)S(=O)(=O)c2ccccc21 -11.5%
CCOc1cc(C2C(C(=O)OC(C)C)=C(C)NC3=C2C(=O)CCC3)cc([N+](=O)[O-])c1O (stereo not given) 1.08%
Cc1ccccc1N/C(SCc1ccc(Cl)cc1)=C(/C#N)C(N)=O 3.19%
Cc1c(-c2ccccc2)n[nH]c1C(=O)N=Nc1c(O)[nH]c2ccccc12 -7.29%
Cc1cc(C)c(NC(=O)CN2C(=O)NC(Cc3ccccc3)C2=O)c(C)c1 (stereo not given) 1.21%
CC(=O)c1c(N2CCN(c3ccc(F)cc3)CC2)nc(=S)n(-c2ccccc2)c1C 6.73%
O=C(CP(=O)(c1ccccc1)c1ccccc1)N1CCOCC1 -1.35%
Cc1nn(CCOc2ccc(Br)cc2)c(C)c1[N+](=O)[O-] 5.99%
COc1cc(OC)c2c(C)cc(=O)oc2c1C(CCN1CCCCC1)c1ccc(N(C)C)cc1 (stereo not given) 2.28%
Cc1ccc(-c2nc(C)sc2CC(=O)OCC(=O)Nc2c(F)cccc2F)cc1 0.406%
CCCCCCCC[C@@H](O)/C=C/C=C/C=C\[C@@H](O)CCCC(=O)O 1.53%
COc1ccc(CN2CCC(=O)c3ccccc3S2(=O)=O)cc1 -5.9%
COc1ccc(C2CC(O)(c3ccccc3)Oc3cc(C)cc(C)c32)cc1 (stereo not given) -2.15%
COC(=O)[C@@]1(C)C=C[C@@H](Cc2ccccc2)N1C(C)=O -11.6%
O=C(C1CCN(c2nnc(-n3cccc3)s2)CC1)N1CCc2ccccc2C1 -3.74%
O=C(CSc1ccccn1)Nc1nc2c(ccc3ccccc32)s1 -2.23%
CC(C)C(NS(=O)(=O)c1ccc(-c2ccc(Br)cc2)cc1)C(=O)O (stereo not given) 9.33%
C[C@@H](O)[C@@H]1NC(=O)[C@H](CCCCN)NC(=O)[C@H](Cc2c[nH]c3ccccc23)NC(=O)[C@H](Cc2ccccc2)NC(=O)[C@H](Cc2ccccc2)NC(=O)[C@H](CC(N)=O)NC(=O)[C@H](CCCCN)NC(=O)[C@@H](NC(=O)[C@@H]2CCCN2)CSSC[C@@H](C(=O)N[C@@H](CCCCN)C(=O)O)NC(=O)[C@H](CO)NC(=O)[C@H](CO)NC(=O)[C@H](Cc2ccccc2)NC1=O (HELM PEPTIDE1{P.C.K.N.F.F.W.K.T.F.S.S.C.K}$PEPTIDE1,PEPTIDE1,2:R3-13:R3$$$V2.0) 6.58%
CSc1ccccc1N1CCN(CCCCCC(=O)NC2CCCc3ccccc32)CC1 (stereo not given) -1.62%
CC[C@H](C)[C@H](NC(=O)[C@H](Cc1ccc(O)cc1)NC(=O)[C@@H](NC(=O)[C@H](CCCN=C(N)N)NC(=O)[C@@H](N)CC(=O)O)C(C)C)C(=O)N[C@@H](Cc1cnc[nH]1)C(=O)N1CCC[C@H]1C(=O)N[C@@H](Cc1ccccc1)C(=O)O -2.98%
Cc1ccc2c(c1)C(c1ccccc1)N(C(=O)c1ccc(S(=O)(=O)N3CCOCC3)cc1)CC(=O)N2 (stereo not given) 3.75%
COC(=O)[C@@]1(Cc2ccccc2)[C@H]2c3cc(C(=O)N(C)C)n(CCSCCO)c3C[C@H]2CN1C(=O)c1ccccc1 0.272%
Cc1ccc(CNC(=O)C2(C(F)(F)F)C/C(=C\CCO)CCCO2)o1 (stereo not given) -3.58%
O=C(c1cc(C(F)(F)F)cc(C(F)(F)F)c1)N1CCC2(CCCN(c3ccccn3)C2)CC1 2.45%
CCCN1CCC(=O)N(C(CSc2ccc(OC)cc2)Cc2ccccc2)CC1 (stereo not given) -8.71%
CCCCNC(=S)N/N=C1\CCCCc2ccccc21 -7.3%
C=CCCN(C(Cc1ccccc1)C(=O)OC)S(=O)(=O)c1cc(Br)ccc1Br (stereo not given) 0.718%
Cc1ccccc1Nc1scc(-c2ccc(Br)cc2)[n+]1-c1ccccc1C -4.94%
Cc1nc(C(=O)N2CCCC(C(=O)c3ccc(Cl)cc3)C2)cs1 (stereo not given) 1.42%
CC1=CC(=C(C#N)c2nc3ccccc3s2)C=C(C)N1c1ccc(F)cc1F 1.11%
Cc1cc(C(=O)OCC(=O)Nc2nccs2)c2ccccc2n1 2.11%
O=C1NC(=Nc2ccc(Cl)cc2)SC1Cc1cccc(Cl)c1Cl (stereo not given) -5.67%
Cc1ccc(S(=O)(=O)N(CC(=O)Nc2cccc([N+](=O)[O-])c2)Cc2ccc(Cl)cc2)cc1 2.83%
COc1ccc(C2=Nc3cc(C)ccc3OC2)cc1 -4.38%
CCOC(=O)Cn1c(=O)sc2cccc(Cl)c21 -7.95%
CCN(CC)CCNC(=O)c1sc2ncn(CC(=O)Nc3ccc(C)c(Cl)c3)c(=O)c2c1C -3.52%
Cc1cccc2c1-c1sc(C(=O)NCCCN3CCc4ccccc4C3)cc1CO2 18.1%
O=C1/C(=C/c2coc3ccc(O)cc3c2=O)SC(=S)N1c1ccccc1 4.43%
CC[C@H](C)[C@H](NC(=O)[C@H](CCCNC(=N)N)NC(=O)[C@H](CCCNC(=N)N)NC(=O)[C@H](CC(C)C)NC(=O)[C@H](Cc1ccccc1)NC(=O)CNC(=O)CNC(=O)[C@@H](N)Cc1ccc(O)cc1)C(=O)N[C@@H](CCCNC(=N)N)C(=O)N1CCC[C@H]1C(=O)N[C@@H](CCCCN)C(=O)N[C@@H](CC(C)C)C(=O)N[C@@H](CCCCN)C(=O)N[C@@H](Cc1c[nH]c2ccccc12)C(=O)N[C@@H](CC(=O)O)C(=O)N[C@@H](CC(N)=O)C(=O)N[C@@H](CCC(N)=O)C(=O)O -9.54%
COc1ccc(-c2ccc(C3C4C=CCCC4(C)C(=O)N3Cc3ccccc3)c(F)c2)cc1OC (stereo not given) -2.95%
Cc1ccc(-n2c(SCC(=O)N3c4ccccc4Sc4ccccc43)nnc2-c2ccncc2)cc1 -8.44%
